From the supplement of paper PMC12350171
Counter-ions that a name gives are not always drawn. Values without a mark were called inactive.

Assays:
Settings in all cases: 20 µM
[1] = test system: Haemophilus parainfluenzae; experiment: growth AUC normalised to DMSO control (fraction of control); higher = less growth inhibition, active = hit call of the paper
Outline: (§1)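 Hemin and NAD were added to the medium for Haemophilus parainfluenzae. All pathogens, after two anaerobic passages, were inoculated at a starting OD578 of 0.01 into pre-reduced mGAM plates with 20 μM compound and 1% DMSO under breathable seals, and OD578 was read hourly for 24 h in three biological replicates. AUC of each growth curve was obtained with the trapezoidal rule up to the exponential-to-stationary transition and normalised to DMSO controls from the same plate.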

[2] = test system: Salmonella enterica typhimurium; experiment: as above
Outline: as §1

Shigella flexneri = experiment: as above
Outline: as §1

Vibrio cholerae = experiment: as above
Outline: as §1

[3] = test system: Yersinia pseudotuberculosis; experiment: as above
Outline: as §1

P. vulgatus RND KO = experiment: growth AUC normalised to DMSO control (median) (fraction of control); higher = less growth inhibition, active = hit call of the paper
Outline: (§2)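 Each strain went through two overnight passages under anaerobic conditions before growth in mGAM in 96-well plates, starting at OD578 0.01, with each compound from the approved-drug library at 20 μM and 1% DMSO. Inside an anaerobic incubator, OD578 was recorded every hour for 24 h. Growth curves were cut off at entry into stationary phase, and the area under the curve was calculated by the trapezoidal rule and normalised to vehicle wells on the same plate. Reported values are medians of three biological replicates.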

P. vulgatus WT = experiment: as above
Outline: as §2

[4] = test system: S. enterica typhimurium WT; experiment: as above
Outline: as §2

[5] = test system: S. enterica typhimurium tolC KO; experiment: as above
Outline: as §2
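Wherever growth AUC normalised to DMSO control (median) is given: active when median AUC fell below 0.1.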

**Q.** Which “growth AUC normalised to DMSO control” value [1] does the source give for `CCOc1ccc(NC(C)=O)cc1` [Phenacetin] here?
**A.** 0.924

**Q.** With `CNC[C@H](O)[C@@H](O)[C@H](O)[C@H](O)CO` [Meglumine] as the compound, how does the “growth AUC normalised to DMSO control” value [1] read?
**A.** 1.05

**Q.** Which “growth AUC normalised to DMSO control” value [1] does the source give for `O=C(O)c1cccnc1` [Niacin] here?
**A.** 1.07

**Q.** `CN[C@H](CC(C)C)C(=O)N[C@H]1C(=O)N[C@@H](CC(N)=O)C(=O)N[C@H]2C(=O)N[C@H]3C(=O)N[C@H](C(=O)N[C@H](C(=O)O)c4cc(O)cc(O)c4-c4cc3ccc4O)[C@H](O)c3ccc(c(Cl)c3)Oc3cc2cc(c3O[C@@H]2O[C@H](CO)[C@@H](O)[C@H](O)[C@H]2O[C@H]2C[C@](C)(N)[C@H](O)[C@H](C)O2)Oc2ccc(cc2Cl)[C@H]1O` [Vancomycin hydrochloride] was tested. Which “growth AUC normalised to DMSO control” value [1] did it give?
**A.** 1.01

**Q.** How did the “growth AUC normalised to DMSO control” value [1] turn out when `CCSc1ccc2c(c1)N(CCCN1CCN(C)CC1)c1ccccc1S2` [Thiethylperazine maleate] was run?
**A.** 1.02

**Q.** How did the “growth AUC normalised to DMSO control” value [1] turn out when `O=C(O)CCNC(=O)c1ccc(/N=N/c2ccc(O)c(C(=O)O)c2)cc1` [Balsalazide disodium salt] was run?
**A.** 1.07

**Q.** Which “growth AUC normalised to DMSO control” value [1] does the source give for `CC(C)NC[C@@H](O)COc1cccc2ccccc12` [(R) Propranolol hydrochloride] here?
**A.** 0.99

**Q.** For `NS(=O)(=O)c1cc2c(cc1Cl)NCNS2(=O)=O` [Hydrochlorothiazide], which “growth AUC normalised to DMSO control” value [1] is on record?
**A.** 0.967

**Q.** Which “growth AUC normalised to DMSO control” value [1] does the source give for `O=C(O)COCCN1CCN(C(c2ccccc2)c2ccc(Cl)cc2)CC1` (configuration not stated) [Cetirizine dihydrochloride] here?
**A.** 0.943

**Q.** How did the “growth AUC normalised to DMSO control” value [1] turn out when `CC(C)(O)c1ccccc1CC[C@@H](SCC1(CC(=O)O)CC1)c1cccc(/C=C/c2ccc3ccc(Cl)cc3n2)c1` [Montelukast] was run?
**A.** 0.964

**Q.** For `CCN(CC)CC(=O)Nc1c(C)cccc1C` [Lidocaine hydrochloride], which “growth AUC normalised to DMSO control” value [1] is on record?
**A.** 1.02

**Q.** How did the “growth AUC normalised to DMSO control” value [1] turn out when `CN(C)c1ccc(O)c2c1C[C@H]1C[C@H]3[C@H](N(C)C)C(=O)C(C(N)=O)=C(O)[C@@]3(O)C(=O)C1=C2O` [Minocycline hydrochloride] was run?
**A.** 0.0348 (active)

**Q.** How did the “growth AUC normalised to DMSO control” value [1] turn out when `CC1(C)[C@@H](OC(=O)CCC(=O)O)CC[C@]2(C)[C@H]3C(=O)C=C4[C@@H]5C[C@@](C)(C(=O)O)CC[C@]5(C)CC[C@@]4(C)[C@]3(C)CC[C@@H]12` [Carbenoxolone disodium salt] was run?
**A.** 0.964

**Q.** For `Cc1cc(C)nc(NS(=O)(=O)c2ccc(N)cc2)n1` [Sulfamethazine sodium salt], which “growth AUC normalised to DMSO control” value [1] is on record?
**A.** 0.999

**Q.** `CC(C)(C)c1ccc(C(O)CCCN2CCC(C(O)(c3ccccc3)c3ccccc3)CC2)cc1` (configuration not stated) [Terfenadine] was tested. Which “growth AUC normalised to DMSO control” value [1] did it give?
**A.** 0.88

**Q.** Which “growth AUC normalised to DMSO control” value [1] does the source give for `CN(C)CCC(c1ccc(Br)cc1)c1ccccn1` (configuration not stated) [Brompheniramine maleate] here?
**A.** 1.04

**Q.** Which “growth AUC normalised to DMSO control” value [1] does the source give for `COc1ccc(C(=O)NCc2cccnc2)cc1C(=O)NCc1cccnc1` [Picotamide monohydrate] here?
**A.** 0.997

**Q.** `CC(=O)S[C@@H]1CC2=CC(=O)CC[C@]2(C)[C@H]2CC[C@@]3(C)[C@@H](CC[C@@]34CCC(=O)O4)[C@H]12` [Spironolactone] was tested. Which “growth AUC normalised to DMSO control” value [1] did it give?
**A.** 0.891

**Q.** For `CCOC(=O)C1=C[C@]2(CC)CCCN3CCc4c(n1c1ccccc41)[C@@H]32` [Vinpocetine], which “growth AUC normalised to DMSO control” value [1] is on record?
**A.** 0.845

**Q.** How did the “growth AUC normalised to DMSO control” value [1] turn out when `COc1cc2nc(N3CCN(C(=O)C4COc5ccccc5O4)CC3)nc(N)c2cc1OC` (configuration not stated) [Doxazosin mesylate] was run?
**A.** 0.992

**Q.** How did the “growth AUC normalised to DMSO control” value [1] turn out when `CC(CN(C)C)C(C)(O)Cc1ccc(Cl)cc1` (configuration not stated) [Clobutinol hydrochloride] was run?
**A.** 0.963

**Q.** `CC[C@H](C)[C@H]1O[C@]2(C=C[C@@H]1C)C[C@@H]1C[C@@H](C/C=C(\C)[C@@H](O[C@H]3C[C@H](OC)[C@@H](O[C@H]4C[C@H](OC)[C@@H](O)[C@H](C)O4)[C@H](C)O3)[C@@H](C)/C=C/C=C3\CO[C@@H]4[C@H](O)C(C)=C[C@@H](C(=O)O1)[C@]34O)O2.CO[C@H]1C[C@H](O[C@H]2[C@H](C)O[C@@H](O[C@@H]3/C(C)=C/C[C@@H]4C[C@@H](C[C@]5(C=C[C@H](C)[C@@H](C(C)C)O5)O4)OC(=O)[C@@H]4C=C(C)[C@@H](O)[C@H]5OC/C(=C\C=C\[C@@H]3C)[C@]54O)C[C@@H]2OC)O[C@@H](C)[C@@H]1O` [Avermectin B1] was tested. Which “growth AUC normalised to DMSO control” value [2] did it give?
**A.** 1.02

**Q.** And the “growth AUC normalised to DMSO control” value (Shigella flexneri)?
**A.** 1.03

**Q.** And the “growth AUC normalised to DMSO control” value (Vibrio cholerae)?
**A.** 1.02

**Q.** What about the “growth AUC normalised to DMSO control” value [3] of the same compound?
**A.** 1.01

**Q.** What does the source list for `C[C@]12CC[C@H](O)C[C@@H]1CC[C@@H]1[C@@H]2CC[C@]2(C)C(=O)CC[C@@H]12` [Epiandrosterone]?
**A.** growth AUC normalised to DMSO control [1]: 1; growth AUC normalised to DMSO control [2]: 0.987; growth AUC normalised to DMSO control (Shigella flexneri): 0.99; growth AUC normalised to DMSO control (Vibrio cholerae): 1.19; growth AUC normalised to DMSO control [3]: 0.997; growth AUC normalised to DMSO control (P. vulgatus RND KO): 1; growth AUC normalised to DMSO control (P. vulgatus WT): 1.03; growth AUC normalised to DMSO control [4]: 1; growth AUC normalised to DMSO control [5]: 0.951

**Q.** With `C#CCN(C)[C@H](C)Cc1ccccc1` [Selegiline hydrochloride] as the compound, how does the “growth AUC normalised to DMSO control” value [1] read?
**A.** 0.985

**Q.** And the “growth AUC normalised to DMSO control” value [2]?
**A.** 1.02

**Q.** And the “growth AUC normalised to DMSO control” value (Shigella flexneri)?
**A.** 1.05

**Q.** What about the “growth AUC normalised to DMSO control” value (Vibrio cholerae) of the same compound?
**A.** 1.01

**Q.** What about the “growth AUC normalised to DMSO control” value [3] of the same compound?
**A.** 1.03

**Q.** What about the “growth AUC normalised to DMSO control” value (P. vulgatus RND KO) of the same compound?
**A.** 1.03

**Q.** And the “growth AUC normalised to DMSO control” value (P. vulgatus WT)?
**A.** 1.05

**Q.** What about the “growth AUC normalised to DMSO control” value [4] of the same compound?
**A.** 1

**Q.** What about the “growth AUC normalised to DMSO control” value [5] of the same compound?
**A.** 1.01

**Q.** With `CC(C)(N)Cc1ccccc1` [Phentermine hydrochloride] as the compound, how does the “growth AUC normalised to DMSO control” value [1] read?
**A.** 1.02

**Q.** And the “growth AUC normalised to DMSO control” value [2]?
**A.** 1.02

**Q.** And the “growth AUC normalised to DMSO control” value (Shigella flexneri)?
**A.** 1.03

**Q.** What about the “growth AUC normalised to DMSO control” value (Vibrio cholerae) of the same compound?
**A.** 1.04

**Q.** What about the “growth AUC normalised to DMSO control” value [3] of the same compound?
**A.** 1.01

**Q.** And the “growth AUC normalised to DMSO control” value (P. vulgatus RND KO)?
**A.** 0.0617 (active)

**Q.** What about the “growth AUC normalised to DMSO control” value (P. vulgatus WT) of the same compound?
**A.** 0.458

**Q.** And the “growth AUC normalised to DMSO control” value [4]?
**A.** 0.992

**Q.** What about the “growth AUC normalised to DMSO control” value [5] of the same compound?
**A.** 0.996
